Screening results (PubChem BioAssay)
Only a selection was taken, and hits are over-represented in it overall.
Pf Dd2 growth = blocks in vitro growth of P. falciparum Dd2. P. falciparum Dd2 growth, SYBR Green, 72 h. Potency, µM (highest dose often 28.9 µM), without a hit: at the top dose activity, negative = inhibition, actives largely listed as inhibitors. 4.3% of 120,000 active. AID 1347417; active = well fitted inhibition curve with a large enough effect;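 note: plate controls were DMSO vehicle for no effect and reference drug for full effect; nearly all actives have a fitted effect of over 65% in size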
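Readout: SYBR Green fluorescence, 485 nm excitation, 535 nm emission, after ~16 h lysis at 37C. Before that, Dd2-infected red cells (2.5% hematocrit) grew 72 h with compound, 29 uM top final concentration.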
Numbers without * were called inactive; i = inactive; [ ] = remark or other dose. Potency is the fitted concentration of half-maximal effect.

SMILES	Pf Dd2 growth
Cc1cccc(C)c1CN1CCCC12Cc1ccccc1CNC2=O (centres undefined)	2.5µM*
Cc1noc2c(NCCc3ccccn3)cc(-c3ccc(Cl)cc3)nc12	0%[44.1 µM]
COc1ccc(C2=CC(c3ccccc3Cl)n3nc(-c4ccc(C)cc4)nc3N2)cc1 (centres undefined)	11µM*
COc1ccc(C2Cn3cnc(C(=O)N4CCC(C(=O)NCC5CCCCC5)CC4)c3CO2)cc1 (centres undefined)	-19%
COc1ccc(C(=O)NCCn2ccn3nc(-c4cc(C)ccc4C)cc3c2=O)c(OC)c1	-2%
O=C(CN1C(=O)CCSc2ccccc21)Nc1ccccc1F	4%
CN(c1ccccc1)c1ccc2nnc(-c3cc(C(=O)NC4CCOCC4)ccn3)n2n1	-22%[44.1 µM]
O=C(c1ccccc1F)N1CCC2(CC1)C(=NC1CCCC1)NC(=O)N2c1cccnc1	14%
COCC(=O)N1CC(F)(F)C[C@H]1c1nc(-c2cccnc2)no1	10%
Cc1cc(CN2CCC(CO)(CN3CCCC3)CC2)ccc1F	-28%
COc1ccccc1CCNC(=O)C1CCN(c2nnc(C)c3c(C)n(-c4ccc(C)cc4)nc23)CC1	6.3µM*
COCC(=O)N[C@@H]1CN(C(=O)c2ccc(F)cc2)CC[C@@H]1CO	14%
Cn1cc(CN[C@H]2C[C@H]3C(=O)NC[C@@H](CCC(=O)N4CCc5ccccc54)N3C2)c2ccccc21	-11%
Cc1ccc(Cn2c(C3CCN(C(=O)c4cccc(C)c4)CC3)n[nH]c2=O)cc1	-28%
CCOc1ccc(S(=O)(=O)c2cn(C)c3ccccc3c2=O)cc1	0%
Cc1cc(Cn2cc3c4c(cccc42)[C@H](CC(C)C)N[C@H](C(=O)NC2CCC2)C3)no1	-24%[44.1 µM]
CS(=O)(=O)c1ccc(CC(=O)N2CCc3nn(CC#N)c(=O)n3CC2)cc1	16%
CCc1nc2c(c(-c3ccc(OC)cc3)n1)CCN([S+](=O)([O-])c1cccs1)CC2	-14%
OCCOCCn1cnc(-c2ccccc2)c1-c1ccccc1Cn1cccn1	-11%
O=C1Nc2ccccc2CC12CCN(Cc1cccnc1)C2 (centres undefined)	-30%[44.1 µM]
Nc1cc(=O)nc(SCC(=O)Nc2ccc(F)cc2)n1CCc1ccccc1	38%
O=C(CCn1cnnn1)N1CCC2(CC1)Nc1ccccc1NC2=O	5%
Cc1cc(C(=O)NCc2ccc(F)cc2)c2c(C3CCNC3)noc2n1 (centres undefined)	15%
CCCN1CCCC2(Cc3ccccc3CN(C(=O)CCCC(=O)O)C2)C1 (centres undefined)	-6%
Cc1noc([C@@H]2C[C@H](NS(=O)(=O)c3cccc4cccnc34)CN2C)n1	-5%[44.1 µM]
SMILES	Pf Dd2 growth
O=C(NCc1ccco1)N1CCCC2(C1)Nc1cccnc1NC2=NCc1ccccc1 (centres undefined)	22%[5.79 µM]
Cc1noc(C)c1C(=O)N1Cc2ccccc2CC2(CCN(C)C2)C1 (centres undefined)	10µM*
CN1CC(=O)N(C2CCNCC2)Cc2c1ncnc2N1CCC(N2CCOCC2)CC1	9%
O=C(NCCN1CCCCC1)c1ccc(Cn2c(SCc3ccccc3)nc3cccnc32)cc1	5µM*
CCc1cccc(NC(=O)c2ccc3c(c2)N(CC)C2CCCCN2C3=O)c1 (centres undefined)	4.5µM*
COc1ccc(CN2CCCC3(CC(Cc4ccccc4)=NO3)C2)cc1 (centres undefined)	-6%
CN1CCc2[nH]cnc2C12CCN(C(=O)c1cc(=O)[nH]c3ccccc13)CC2	-1%
Cc1cc(C)cc(C(=O)N2CCCC(n3cc(-c4nc(C)no4)nn3)C2)c1 (centres undefined)	i
COc1ccccc1C(=O)N[C@H]1[C@H](O)[C@H](O)C[C@@H]1c1ccc(C(F)(F)F)cc1	i
CC(C)(C)c1nnc2n1C(C(=O)N1CCCC1)CC2 (centres undefined)	3%[44.1 µM]
CC(=O)N1CC2(CCN(C(=O)CCC(=O)O)C2)Cc2ccccc21 (centres undefined)	14%
COc1ccc(CCNC(=O)CCCn2c(=O)c3ccccc3n(CC(=O)Nc3c(C)cc(C)cc3C)c2=O)cc1OC	-7%
COc1ccc(CN2CCC3(CC2)NCc2ccccc2NC3=O)cc1	-20%
Cc1c(C(=O)NC2CC(c3nnc(CO)n3C3CC3)C2)n(C)c2c(C)cccc12 (centres undefined)	i
COCCN[C@@H]1C[C@@H]2c3[nH]c4ccccc4c3C[C@@H](C(=O)OC)N2[C@H](c2cccc(OC)c2)C1	5µM*
O=C1CCN(C(=O)C2CCN(C(=O)CCC3CCCC3)CC2)CCCCCCN1	-9%
CC[C@@]1(O)CCN(C(=O)c2ccccc2OC(F)(F)C(F)F)C[C@H]1O	9%
CCN1CCSc2ccc(C(=O)NCc3ccc(OC)cc3)cc21	-21%
O=C1NC2(CCCN(C(=O)c3ccccc3F)C2)COc2ccccc21 (centres undefined)	-22%
O=C1CN(C(=O)Nc2ccccc2Cl)C(c2ccccc2)c2c(sc3c2CCCC3)N1 (centres undefined)	10µM*
CCOCc1nc(C2CCCN(C(=O)c3ccccc3C)C2)no1 (centres undefined)	24%
Cc1oc2c(c1C(=O)N1CCOCC1)CN(C(=O)c1ccncc1)CC2	-28%
CCN1c2cc(C(=O)NCc3ccccc3OC)ccc2C(=O)N2CCCCCC21 (centres undefined)	5µM*
CSc1ccc(-c2ccc3c(c2)C(=O)N2CCN(C(=O)C4CCCCC4)C[C@@H]2C(=O)N3)cc1	8.9µM*
CN(Cc1ccccn1)Cc1ccccc1C(F)(F)F	-17%[44.1 µM]
SMILES	Pf Dd2 growth
O=C1NC2(CCN(C(=O)C3CCCC3)CC2)COc2ccccc21	-19%[44.1 µM]
COc1ccc(S(=O)(=O)NC(C)(C)CO)cc1-c1nnc2c3ccccc3c(C)nn12	i
Cn1cc(-c2cc(=O)c3ccnc(Nc4ccc5[nH]ccc5c4)c3o2)cn1	7.1µM*
CC(C)CCCC1CN(C(=O)c2c(O)cccc2O)CCO1 (centres undefined)	0%
CCc1ccccc1Nc1nn2c(=O)c3ccc(C(=O)NC(C)c4ccccc4)cc3nc2s1 (centres undefined)	1µM*
COCCNC(=O)[C@@H]1CCC[C@@H](NCc2nccs2)CN(C)C(=O)C1	-4%[44.1 µM]
CN(C)CC1(O)CCC2(CCN(C(=O)CC3CCCC3)CC2)CC1	i
COCCNc1nc2cc(C(=O)N[C@@H]3CC[C@@H](N)C3)ccc2n1C	4%
Cc1ncc2c(n1)C[C@@H]1CC[C@H]2N1C(=O)c1ccoc1	11%
Cc1cc(C(=O)N2CCCC2c2nc(CCOCC3CCCC3)no2)nn1C (centres undefined)	-19%
COCCc1nncn1C1CCN(C(=O)c2cccc(Br)c2)CC1	-17%
O=C(NC1CC(=O)N(CCCc2ccccc2)C1)c1ccoc1 (centres undefined)	-17%
CC(=O)N1CCc2cc(Br)cc(S(=O)(=O)N3CCN(c4cccc(C(F)(F)F)c4)CC3)c21	10µM*
CCN1c2cc(C(=O)Nc3cccc(OC(F)(F)F)c3)ccc2C(=O)N2CCCCC21 (centres undefined)	4.5µM*
CC(=O)N1c2ccc(S(=O)(=O)NCc3ccccc3Cl)cc2CC1C (centres undefined)	66%
COc1ccc(C(=O)NCc2ccnc3[nH]ccc23)cc1	-8%[44.1 µM]
O=C(C1CCc2ncc(-c3ccsc3)n2C1)N1CCN(c2ccccn2)CC1 (centres undefined)	i
O=C(NC1CC1)c1nc(-c2cccc(C(F)(F)F)c2)c2ccccn12	-19%
Cn1ccnc1CN1CCN(CC2(O)CNCCOC2)CC1 (centres undefined)	24%
